# Measurements: article PMC7862700, “An all-to-all approach to the identification of sequence-specific readers for epigenetic DNA modifications on cytosine”
# Experiments:
# Assay in all cases: DAPPL (digital affinity profiling via proximity ligation, sequencing); 10 mM Tris-HCl pH 7.5, 50 mM NaCl, 1 mM DTT, 4% glycerol, room temperature, 30 min; GST-TFs on glutathione beads, 16-mer random dsDNA library, 0.1% formaldehyde crosslink after washing; high values mean tight binding
# FLI1 = biological target: T1, FLI1 (Homo sapiens, UniProt Q01543 1-452); settings: protein: recombinant; tags: N-terminal GST; dsDNA, one strand shown
# T1 sequence: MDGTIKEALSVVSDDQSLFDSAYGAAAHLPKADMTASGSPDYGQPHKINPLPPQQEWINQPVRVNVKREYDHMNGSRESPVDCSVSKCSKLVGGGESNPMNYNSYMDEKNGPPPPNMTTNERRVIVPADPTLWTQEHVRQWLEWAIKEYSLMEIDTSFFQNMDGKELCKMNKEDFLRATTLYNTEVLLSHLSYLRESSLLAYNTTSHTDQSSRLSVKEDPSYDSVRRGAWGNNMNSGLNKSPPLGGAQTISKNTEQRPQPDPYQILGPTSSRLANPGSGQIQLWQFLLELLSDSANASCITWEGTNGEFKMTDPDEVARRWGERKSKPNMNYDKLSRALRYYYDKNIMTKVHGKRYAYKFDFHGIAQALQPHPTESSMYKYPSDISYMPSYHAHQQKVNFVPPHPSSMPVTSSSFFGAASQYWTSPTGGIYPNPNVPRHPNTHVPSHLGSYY
# Outline: (§1)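 Binding signal is each hexamer's read frequency for a factor divided by its frequency in the tag-only sample. The factors were GST-fused human transcription factors from yeast, captured on glutathione beads, DNA-barcoded and pooled with that sample. Pools were incubated with 200 nmole of a random double-stranded 16-mer DNA library in Tris/NaCl/DTT/glycerol buffer at room temperature for 30 min, then washed, crosslinked with 0.1% formaldehyde, proximity-ligated with BsaI/T4 ligase (1 h, 37 °C), PCR-amplified and sequenced on an Illumina NextSeq500.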
# ELK1 = biological target: T2, ELK1 (Homo sapiens, UniProt P19419 1-428); settings: protein: recombinant; tags: N-terminal GST; dsDNA, one strand shown
# T2 sequence: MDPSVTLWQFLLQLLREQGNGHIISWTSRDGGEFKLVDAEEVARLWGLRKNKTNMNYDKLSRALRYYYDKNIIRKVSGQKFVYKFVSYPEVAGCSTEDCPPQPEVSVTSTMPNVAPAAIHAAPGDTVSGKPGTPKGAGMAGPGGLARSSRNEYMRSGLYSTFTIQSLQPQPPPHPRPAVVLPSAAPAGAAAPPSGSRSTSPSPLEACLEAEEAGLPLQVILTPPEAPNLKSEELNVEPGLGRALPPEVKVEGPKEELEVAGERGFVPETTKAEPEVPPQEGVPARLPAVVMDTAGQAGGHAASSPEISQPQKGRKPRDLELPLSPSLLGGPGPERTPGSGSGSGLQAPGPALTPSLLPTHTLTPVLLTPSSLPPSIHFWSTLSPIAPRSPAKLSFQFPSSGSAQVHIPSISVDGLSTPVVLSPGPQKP
# Outline: as §1
# GABPA = biological target: T3, GABPA (Homo sapiens, UniProt Q06546 1-454); settings: protein: recombinant; tags: N-terminal GST; dsDNA, one strand shown
# T3 sequence: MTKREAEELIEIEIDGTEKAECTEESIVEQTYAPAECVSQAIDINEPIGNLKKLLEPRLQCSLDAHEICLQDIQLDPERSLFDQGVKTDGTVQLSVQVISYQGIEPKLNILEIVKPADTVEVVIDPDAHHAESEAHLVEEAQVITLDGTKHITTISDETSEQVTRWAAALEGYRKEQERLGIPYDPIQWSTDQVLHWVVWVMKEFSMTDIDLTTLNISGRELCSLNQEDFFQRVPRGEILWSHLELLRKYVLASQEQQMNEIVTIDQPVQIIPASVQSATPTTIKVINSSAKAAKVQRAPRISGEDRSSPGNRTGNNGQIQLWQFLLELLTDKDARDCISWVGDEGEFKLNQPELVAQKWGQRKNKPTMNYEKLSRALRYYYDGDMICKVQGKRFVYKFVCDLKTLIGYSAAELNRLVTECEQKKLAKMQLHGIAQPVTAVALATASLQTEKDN
# Outline: as §1
# ERG = biological target: T4, ERG (Homo sapiens, UniProt P11308 1-479); settings: protein: recombinant; tags: N-terminal GST; dsDNA, one strand shown
# T4 sequence: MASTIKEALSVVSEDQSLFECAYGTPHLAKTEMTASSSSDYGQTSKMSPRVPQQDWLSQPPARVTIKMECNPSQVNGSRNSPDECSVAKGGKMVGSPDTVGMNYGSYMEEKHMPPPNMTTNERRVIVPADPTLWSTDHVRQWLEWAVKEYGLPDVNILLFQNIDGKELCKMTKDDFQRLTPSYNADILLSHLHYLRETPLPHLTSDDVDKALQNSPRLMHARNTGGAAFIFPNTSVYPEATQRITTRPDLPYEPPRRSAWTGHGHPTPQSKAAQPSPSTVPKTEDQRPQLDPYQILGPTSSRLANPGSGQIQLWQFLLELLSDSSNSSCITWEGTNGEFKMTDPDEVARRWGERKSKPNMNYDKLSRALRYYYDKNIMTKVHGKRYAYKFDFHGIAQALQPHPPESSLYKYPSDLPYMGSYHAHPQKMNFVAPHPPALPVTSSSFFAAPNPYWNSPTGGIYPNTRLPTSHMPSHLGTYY
# Outline: as §1
# ELF1 = ELF1 (Homo sapiens, UniProt P32519 1-619); settings: protein: recombinant; tags: N-terminal GST; dsDNA, one strand shown
# Outline: as §1
# EHF = biological target: T5, EHF (Homo sapiens, UniProt Q9NZC4 1-300); settings: protein: recombinant; tags: N-terminal GST; dsDNA, one strand shown
# T5 sequence: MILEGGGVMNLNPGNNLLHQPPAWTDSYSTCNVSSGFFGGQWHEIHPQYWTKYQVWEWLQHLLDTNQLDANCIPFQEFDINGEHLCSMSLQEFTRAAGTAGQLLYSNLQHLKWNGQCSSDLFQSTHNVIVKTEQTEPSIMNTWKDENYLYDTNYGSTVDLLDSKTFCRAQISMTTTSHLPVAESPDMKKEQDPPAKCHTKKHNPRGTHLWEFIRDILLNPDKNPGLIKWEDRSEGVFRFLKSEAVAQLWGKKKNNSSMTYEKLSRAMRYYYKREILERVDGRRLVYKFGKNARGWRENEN
# Outline: as §1
# SPI1 = SPI1 (Homo sapiens, UniProt P17947 1-270); settings: protein: recombinant; tags: N-terminal GST; dsDNA, one strand shown
# Outline: as §1
# SPIB = SPIB (Homo sapiens, UniProt Q01892 1-262); settings: protein: recombinant; tags: N-terminal GST; dsDNA, one strand shown
# Outline: as §1
# ELK3 = biological target: T6, ELK3 (Homo sapiens, UniProt P41970 1-407); settings: protein: recombinant; tags: N-terminal GST; dsDNA, one strand shown
# T6 sequence: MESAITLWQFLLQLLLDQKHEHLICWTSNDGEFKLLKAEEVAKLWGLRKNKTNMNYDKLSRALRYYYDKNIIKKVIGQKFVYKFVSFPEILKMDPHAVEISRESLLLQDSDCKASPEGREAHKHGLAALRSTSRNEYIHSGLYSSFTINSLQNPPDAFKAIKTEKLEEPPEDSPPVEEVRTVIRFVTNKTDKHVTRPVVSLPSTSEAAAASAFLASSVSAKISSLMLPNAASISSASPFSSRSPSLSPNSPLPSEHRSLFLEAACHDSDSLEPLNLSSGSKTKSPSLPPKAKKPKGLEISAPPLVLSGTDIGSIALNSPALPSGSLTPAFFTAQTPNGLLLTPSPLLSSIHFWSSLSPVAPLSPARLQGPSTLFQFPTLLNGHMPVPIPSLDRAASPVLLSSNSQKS
# Outline: as §1
# FEV = biological target: T7, FEV (Homo sapiens, UniProt Q99581 1-238); settings: protein: recombinant; tags: N-terminal GST; dsDNA, one strand shown
# T7 sequence: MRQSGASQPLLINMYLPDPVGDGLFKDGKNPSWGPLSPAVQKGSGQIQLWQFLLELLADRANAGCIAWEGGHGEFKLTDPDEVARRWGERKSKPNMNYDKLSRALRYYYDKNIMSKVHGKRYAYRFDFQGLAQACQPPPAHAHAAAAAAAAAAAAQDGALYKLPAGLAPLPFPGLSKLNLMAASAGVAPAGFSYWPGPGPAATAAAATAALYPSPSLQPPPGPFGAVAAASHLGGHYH
# Outline: as §1
# ETV5 = ETV5 (Homo sapiens, UniProt P41161 1-510); settings: protein: recombinant; tags: N-terminal GST; dsDNA, one strand shown
# Outline: as §1
# HSF1 = HSF1 (Homo sapiens, UniProt Q00613 1-529); settings: protein: recombinant; tags: N-terminal GST; chain copies: 3; dsDNA, one strand shown
# Outline: as §1
# SPIC = biological target: T8, SPIC (Homo sapiens, UniProt Q8N5J4 1-248); settings: protein: recombinant; tags: N-terminal GST; dsDNA, one strand shown
# T8 sequence: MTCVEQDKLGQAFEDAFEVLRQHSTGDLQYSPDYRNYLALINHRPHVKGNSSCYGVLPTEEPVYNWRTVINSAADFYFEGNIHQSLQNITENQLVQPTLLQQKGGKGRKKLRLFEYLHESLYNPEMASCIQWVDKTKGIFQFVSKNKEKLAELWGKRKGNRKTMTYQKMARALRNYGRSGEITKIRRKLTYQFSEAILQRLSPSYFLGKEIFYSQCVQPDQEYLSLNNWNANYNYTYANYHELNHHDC
# Outline: as §1
# ELF4 = ELF4 (Homo sapiens, UniProt Q99607 1-663); settings: protein: recombinant; tags: N-terminal GST; dsDNA, one strand shown
# Outline: as §1
# ELK4 = biological target: T9, ELK4 (Homo sapiens, UniProt P28324-2 1-405); settings: protein: recombinant; tags: N-terminal GST; dsDNA, one strand shown
# T9 sequence: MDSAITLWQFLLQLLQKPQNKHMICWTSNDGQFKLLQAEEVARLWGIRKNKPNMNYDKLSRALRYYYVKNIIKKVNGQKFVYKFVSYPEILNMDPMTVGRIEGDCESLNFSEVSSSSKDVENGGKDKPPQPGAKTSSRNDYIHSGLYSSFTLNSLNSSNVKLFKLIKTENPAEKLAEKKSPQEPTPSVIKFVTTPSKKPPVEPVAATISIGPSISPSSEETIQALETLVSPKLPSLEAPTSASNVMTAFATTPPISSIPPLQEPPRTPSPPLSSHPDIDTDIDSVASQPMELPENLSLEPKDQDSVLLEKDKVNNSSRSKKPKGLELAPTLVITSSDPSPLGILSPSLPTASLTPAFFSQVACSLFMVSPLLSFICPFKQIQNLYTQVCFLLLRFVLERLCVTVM
# Outline: as §1
# ETV2 = biological target: T10, ETV2 (Homo sapiens, UniProt O00321 1-342); settings: protein: recombinant; tags: N-terminal GST; dsDNA, one strand shown
# T10 sequence: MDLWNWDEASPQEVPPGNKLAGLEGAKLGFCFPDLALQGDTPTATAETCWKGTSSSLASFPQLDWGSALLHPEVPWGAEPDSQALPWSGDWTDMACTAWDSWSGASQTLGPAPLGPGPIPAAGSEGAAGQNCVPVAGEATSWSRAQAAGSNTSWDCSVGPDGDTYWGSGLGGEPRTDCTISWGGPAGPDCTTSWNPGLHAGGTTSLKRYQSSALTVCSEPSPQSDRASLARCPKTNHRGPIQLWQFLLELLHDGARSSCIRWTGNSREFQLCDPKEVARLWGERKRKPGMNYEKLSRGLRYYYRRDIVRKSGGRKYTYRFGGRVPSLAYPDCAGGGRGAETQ
# Outline: as §1
# ELF3 = biological target: T11, ELF3 (Homo sapiens, UniProt P78545 1-371); settings: protein: recombinant; tags: N-terminal GST; dsDNA, one strand shown
# T11 sequence: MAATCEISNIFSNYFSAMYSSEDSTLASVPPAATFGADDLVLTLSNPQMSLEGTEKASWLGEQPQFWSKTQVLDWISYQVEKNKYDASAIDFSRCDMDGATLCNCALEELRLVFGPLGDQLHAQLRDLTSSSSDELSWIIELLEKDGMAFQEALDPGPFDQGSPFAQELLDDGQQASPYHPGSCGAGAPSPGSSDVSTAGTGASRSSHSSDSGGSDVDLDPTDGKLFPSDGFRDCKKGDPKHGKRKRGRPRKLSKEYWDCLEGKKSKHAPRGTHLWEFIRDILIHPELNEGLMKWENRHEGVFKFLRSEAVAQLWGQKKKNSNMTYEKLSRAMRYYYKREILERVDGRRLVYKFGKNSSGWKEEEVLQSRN
# Outline: as §1
# CRX = CRX (Homo sapiens, UniProt O43186 1-299); settings: protein: recombinant; tags: N-terminal GST; dsDNA, one strand shown
# Outline: as §1
# ETV1 = ETV1 (Homo sapiens, UniProt P50549 1-477); settings: protein: recombinant; tags: N-terminal GST; dsDNA, one strand shown
# Outline: as §1
# Chain of CRX (O43186 whole entry): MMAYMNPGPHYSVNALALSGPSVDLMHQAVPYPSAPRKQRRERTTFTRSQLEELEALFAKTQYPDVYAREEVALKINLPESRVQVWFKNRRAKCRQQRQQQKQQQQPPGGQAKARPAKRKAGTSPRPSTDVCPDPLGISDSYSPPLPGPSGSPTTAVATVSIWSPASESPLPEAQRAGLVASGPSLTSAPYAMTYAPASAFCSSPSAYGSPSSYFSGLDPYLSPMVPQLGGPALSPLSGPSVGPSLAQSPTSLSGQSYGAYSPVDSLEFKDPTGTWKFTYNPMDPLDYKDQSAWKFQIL
# Chain of HSF1 (Q00613 whole entry): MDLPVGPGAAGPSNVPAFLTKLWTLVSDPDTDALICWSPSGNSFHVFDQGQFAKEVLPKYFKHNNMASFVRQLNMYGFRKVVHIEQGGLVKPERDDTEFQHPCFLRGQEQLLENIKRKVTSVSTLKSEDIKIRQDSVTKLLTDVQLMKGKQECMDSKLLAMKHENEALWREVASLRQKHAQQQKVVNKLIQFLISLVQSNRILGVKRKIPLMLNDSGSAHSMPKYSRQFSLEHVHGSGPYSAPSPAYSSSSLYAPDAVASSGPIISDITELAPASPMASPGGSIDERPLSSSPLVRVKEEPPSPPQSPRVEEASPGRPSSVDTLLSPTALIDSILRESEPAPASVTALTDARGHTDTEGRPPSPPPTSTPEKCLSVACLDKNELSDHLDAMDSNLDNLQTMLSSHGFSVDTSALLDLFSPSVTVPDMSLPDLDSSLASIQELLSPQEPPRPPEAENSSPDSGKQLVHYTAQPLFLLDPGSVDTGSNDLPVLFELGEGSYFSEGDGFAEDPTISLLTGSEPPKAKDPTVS
# Chain of ETV5 (P41161 whole entry): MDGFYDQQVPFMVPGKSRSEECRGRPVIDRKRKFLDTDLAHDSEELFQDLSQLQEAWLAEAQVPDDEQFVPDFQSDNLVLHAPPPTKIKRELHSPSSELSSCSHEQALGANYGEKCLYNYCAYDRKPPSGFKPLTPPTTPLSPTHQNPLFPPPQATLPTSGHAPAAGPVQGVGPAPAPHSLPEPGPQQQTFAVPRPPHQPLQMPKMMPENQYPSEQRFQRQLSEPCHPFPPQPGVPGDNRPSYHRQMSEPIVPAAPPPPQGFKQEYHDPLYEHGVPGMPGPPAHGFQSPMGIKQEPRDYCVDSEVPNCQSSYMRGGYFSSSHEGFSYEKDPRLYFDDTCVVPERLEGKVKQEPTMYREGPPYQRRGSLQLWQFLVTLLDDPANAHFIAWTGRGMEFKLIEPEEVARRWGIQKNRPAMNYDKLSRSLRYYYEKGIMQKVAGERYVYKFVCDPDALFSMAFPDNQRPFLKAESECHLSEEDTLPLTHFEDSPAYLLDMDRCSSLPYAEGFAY
# Chain of ETV1 (P50549 whole entry): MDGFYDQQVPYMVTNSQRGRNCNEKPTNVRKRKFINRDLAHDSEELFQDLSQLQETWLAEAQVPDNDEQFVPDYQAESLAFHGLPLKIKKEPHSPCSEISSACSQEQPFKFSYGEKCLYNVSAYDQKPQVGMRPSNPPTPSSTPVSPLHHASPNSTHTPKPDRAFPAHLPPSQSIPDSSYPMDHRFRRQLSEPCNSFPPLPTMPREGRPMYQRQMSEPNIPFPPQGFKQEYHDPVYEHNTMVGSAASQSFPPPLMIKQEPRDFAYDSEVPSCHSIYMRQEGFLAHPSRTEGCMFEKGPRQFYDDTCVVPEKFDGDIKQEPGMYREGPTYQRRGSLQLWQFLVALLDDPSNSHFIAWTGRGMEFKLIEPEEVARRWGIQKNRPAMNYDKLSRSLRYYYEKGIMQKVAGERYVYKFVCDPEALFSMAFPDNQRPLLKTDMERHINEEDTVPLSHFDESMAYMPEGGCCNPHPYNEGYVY
# Chain of ELF1 (P32519 whole entry): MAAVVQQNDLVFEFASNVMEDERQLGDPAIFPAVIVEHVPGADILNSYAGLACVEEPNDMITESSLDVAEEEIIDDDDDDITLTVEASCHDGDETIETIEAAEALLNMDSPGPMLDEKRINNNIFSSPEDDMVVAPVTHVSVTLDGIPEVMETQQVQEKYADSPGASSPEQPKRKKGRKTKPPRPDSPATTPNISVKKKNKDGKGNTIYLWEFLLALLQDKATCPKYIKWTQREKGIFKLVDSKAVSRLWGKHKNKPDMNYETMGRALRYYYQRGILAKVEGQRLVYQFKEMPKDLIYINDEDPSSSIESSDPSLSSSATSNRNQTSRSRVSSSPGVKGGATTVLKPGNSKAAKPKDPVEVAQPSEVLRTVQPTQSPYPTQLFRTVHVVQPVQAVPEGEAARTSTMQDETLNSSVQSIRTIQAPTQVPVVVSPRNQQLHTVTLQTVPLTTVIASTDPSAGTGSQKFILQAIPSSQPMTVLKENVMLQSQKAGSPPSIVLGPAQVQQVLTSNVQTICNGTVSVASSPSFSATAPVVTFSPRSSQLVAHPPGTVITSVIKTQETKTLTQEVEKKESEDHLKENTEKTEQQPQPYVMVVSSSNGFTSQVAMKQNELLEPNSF
# Chain of SPIB (Q01892 whole entry): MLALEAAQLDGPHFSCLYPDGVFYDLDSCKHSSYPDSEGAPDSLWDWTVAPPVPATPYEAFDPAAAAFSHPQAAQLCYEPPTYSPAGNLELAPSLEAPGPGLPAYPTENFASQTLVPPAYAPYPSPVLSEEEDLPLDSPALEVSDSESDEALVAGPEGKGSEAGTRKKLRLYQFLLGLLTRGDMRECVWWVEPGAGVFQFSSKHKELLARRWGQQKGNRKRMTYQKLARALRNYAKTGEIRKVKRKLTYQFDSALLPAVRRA
# Chain of ELF4 (Q99607 whole entry): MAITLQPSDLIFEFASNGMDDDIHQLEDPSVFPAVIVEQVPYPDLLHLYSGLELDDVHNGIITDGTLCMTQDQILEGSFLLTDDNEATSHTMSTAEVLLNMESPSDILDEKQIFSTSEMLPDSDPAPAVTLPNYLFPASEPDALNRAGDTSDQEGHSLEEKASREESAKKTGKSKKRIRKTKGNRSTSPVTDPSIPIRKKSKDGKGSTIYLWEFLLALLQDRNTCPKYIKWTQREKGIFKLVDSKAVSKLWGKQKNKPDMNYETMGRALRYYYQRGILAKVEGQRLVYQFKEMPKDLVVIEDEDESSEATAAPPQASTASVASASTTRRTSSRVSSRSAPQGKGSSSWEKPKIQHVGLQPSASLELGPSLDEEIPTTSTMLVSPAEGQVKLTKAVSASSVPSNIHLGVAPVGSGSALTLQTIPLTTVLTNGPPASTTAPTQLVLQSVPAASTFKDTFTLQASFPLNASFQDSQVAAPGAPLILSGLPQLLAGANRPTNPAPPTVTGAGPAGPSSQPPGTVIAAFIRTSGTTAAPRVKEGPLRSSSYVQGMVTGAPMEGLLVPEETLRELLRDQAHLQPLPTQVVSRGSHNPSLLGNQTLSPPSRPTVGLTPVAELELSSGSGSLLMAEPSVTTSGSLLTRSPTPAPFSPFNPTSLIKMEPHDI
sequence,measurement,setting,value
ACCATA,binding signal,FLI1,"1.2 fold enrichment (6-mer frequency, TF over GST control)"
same,binding signal,ELK1,"1.16 fold enrichment (6-mer frequency, TF over GST control)"
same,binding signal,GABPA,"1.12 fold enrichment (6-mer frequency, TF over GST control)"
same,binding signal,ERG,"1.19 fold enrichment (6-mer frequency, TF over GST control)"
same,binding signal,ELF1,"1.16 fold enrichment (6-mer frequency, TF over GST control)"
same,binding signal,EHF,"1.12 fold enrichment (6-mer frequency, TF over GST control)"
same,binding signal,SPI1,"1.13 fold enrichment (6-mer frequency, TF over GST control)"
same,binding signal,SPIB,"1.19 fold enrichment (6-mer frequency, TF over GST control)"
same,binding signal,ELK3,"1.22 fold enrichment (6-mer frequency, TF over GST control)"
same,binding signal,FEV,"1.17 fold enrichment (6-mer frequency, TF over GST control)"
same,binding signal,ETV5,"1.21 fold enrichment (6-mer frequency, TF over GST control)"
same,binding signal,HSF1,"1.08 fold enrichment (6-mer frequency, TF over GST control)"
same,binding signal,SPIC,"1.22 fold enrichment (6-mer frequency, TF over GST control)"
same,binding signal,ELF4,"1.21 fold enrichment (6-mer frequency, TF over GST control)"
same,binding signal,ELK4,"1.31 fold enrichment (6-mer frequency, TF over GST control)"
same,binding signal,ETV2,"1.17 fold enrichment (6-mer frequency, TF over GST control)"
same,binding signal,ELF3,"1.14 fold enrichment (6-mer frequency, TF over GST control)"
same,binding signal,CRX,"1.14 fold enrichment (6-mer frequency, TF over GST control)"
same,binding signal,ETV1,"1.09 fold enrichment (6-mer frequency, TF over GST control)"
